The record followed here is PubChem BioAssay (NCI).

This is part of a sample that, as a whole, favours compounds with a hit. Of some 83,000 tested, about 20% had one in any assay.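 Interpretation: 100, growth as untreated; towards 0, rising growth inhibition; 0, no net growth; 0 to -100, cell death. Compounds scoring below 10 were considered active.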 Values without a mark were called inactive. Calls of active or inactive are those of the source.

Test systems include NCI-H23 lung; NCI-H226 lung; NCI-H322M lung; HOP-62 NSCLC; NCI-H460 lung; NCI-H522 lung; A549/ATCC NSCLC; 786-0 renal; COLO 205 colon; DU-145 prostate; K-562 leukemia; MALME-3M melanoma; MDA-MB-231 breast; RXF 393 renal; SF-268 CNS; SF-295 CNS; SF-539 CNS; UACC-257 melanoma; M14 melanoma; HCT-15 colon.
Common to all, as to experiment: NCI-60 one-dose screen, 48 h (100 = growth as untreated, 0 = no growth, -100 = all killed)
What all share (details): 10 µM unless noted

On to `CCOC(=O)C1=C(COCCN)NC(C)=C(C(=O)OC)C1c1ccccc1Cl` (stereo not drawn), for which the growth was 83.7% in the experiment with NCI-H23 lung; 91.9% in the experiment with NCI-H226 lung; 80.3% in the experiment with NCI-H322M lung; 89.7% in the experiment with HOP-62 NSCLC; 60.3% with NCI-H460 lung; 73.3% with NCI-H522 lung. The growth with A549/ATCC NSCLC was 71.8%; in the experiment with 786-0 renal, 70.1%; in the experiment on COLO 205 colon it was -51.9% (active); with DU-145 prostate it was 98.6%; with K-562 leukemia, 59.1%; in the experiment on MALME-3M melanoma, 74%. For the same compound, the growth with MDA-MB-231 breast was 17.4%; in the experiment with RXF 393 renal it was 50.9%; in the experiment on SF-268 CNS, 87%; in the experiment on SF-295 CNS, 96.2%; in the experiment with SF-539 CNS it was 92.9%; with UACC-257 melanoma it was 59%. Besides, the growth was 48.6% with M14 melanoma and 64.6% in the experiment on HCT-15 colon.

For `Cn1c(=O)c2c(nc(Br)n2CCC(=O)Nc2ccc(F)cc2)n(C)c1=O`, the growth is 101% in the experiment on NCI-H23 lung; 101% in the experiment on NCI-H226 lung; 106% in the experiment with NCI-H322M lung; 92.4% with HOP-62 NSCLC; 109% in the experiment with NCI-H460 lung; 87.9% in the experiment with NCI-H522 lung. Further, the growth with A549/ATCC NSCLC is 85.2%; in the experiment with 786-0 renal it was 100%; with COLO 205 colon, 112%; with DU-145 prostate, 118%; in the experiment on K-562 leukemia, 97.5%; in the experiment with MALME-3M melanoma it was 105%. The growth is 102% with MDA-MB-231 breast; 118% with RXF 393 renal; 111% with SF-268 CNS; 104% in the experiment on SF-295 CNS; 98.7% in the experiment with SF-539 CNS; 96.3% in the experiment on M14 melanoma. For the same compound, in the experiment with HCT-15 colon, the growth is 108%.

With `CCOC(=O)/C=C(/C)Sc1cc(O)c2ccccc2c1O`, the growth with NCI-H23 lung is -71.4% (active); in the experiment with NCI-H226 lung, 89.4%; with NCI-H322M lung, -19.9% (active); in the experiment on HOP-62 NSCLC, 157%; in the experiment on NCI-H460 lung, -64% (active); in the experiment with NCI-H522 lung it was 12.7%. Besides, the growth in the experiment on A549/ATCC NSCLC is -34.1% (active); in the experiment with 786-0 renal, 159%; in the experiment on COLO 205 colon, 46.6%; in the experiment on DU-145 prostate, -100% (active); with K-562 leukemia, 17.6%; with MALME-3M melanoma, -90% (active). In addition, the growth in the experiment on MDA-MB-231 breast is 14.7%; in the experiment with RXF 393 renal it was 46.1%; in the experiment with SF-268 CNS it was 32.8%; in the experiment on SF-295 CNS it was 30.2%; with SF-539 CNS, 5.78% (active); in the experiment on UACC-257 melanoma it was 5.04% (active). The values for the growth with M14 melanoma and in the experiment with HCT-15 colon were -94.6% (active) and -12.6% (active), respectively.

Consider `CCCc1cccc(CCC)c1O`, for which the growth with NCI-H23 lung was 100%; in the experiment on NCI-H226 lung, 106%; in the experiment on NCI-H322M lung, 124%; in the experiment on HOP-62 NSCLC it was 106%; in the experiment on NCI-H460 lung, 106%; in the experiment on NCI-H522 lung, 89.9%. The growth was 98.2% in the experiment on A549/ATCC NSCLC; 110% in the experiment on 786-0 renal; 116% in the experiment with COLO 205 colon; 120% in the experiment with DU-145 prostate; 104% with K-562 leukemia; 131% in the experiment on MALME-3M melanoma. Besides, the growth was 125% in the experiment with MDA-MB-231 breast; 121% in the experiment with RXF 393 renal; 109% with SF-268 CNS; 91.4% in the experiment with SF-295 CNS; 118% in the experiment with SF-539 CNS; 93.3% in the experiment on UACC-257 melanoma. Moreover, the growth in the experiment on HCT-15 colon is 107%.

As to `CCCCSc1cc(C)nc(N)n1`, the growth in the experiment on NCI-H23 lung was 95.9%; with NCI-H226 lung, 98.6%; in the experiment on NCI-H322M lung, 97.1%; in the experiment on HOP-62 NSCLC, 91.5%; in the experiment on NCI-H460 lung it was 103%; with NCI-H522 lung, 94.9%. Also, the growth was 97.8% in the experiment on A549/ATCC NSCLC; 95.6% in the experiment with 786-0 renal; 112% in the experiment on COLO 205 colon; 105% in the experiment with DU-145 prostate; 94.8% in the experiment with K-562 leukemia; 96.4% in the experiment with MALME-3M melanoma. Further, the growth in the experiment on MDA-MB-231 breast is 104%; in the experiment on RXF 393 renal, 105%; with SF-268 CNS, 98.8%; with SF-295 CNS, 102%; in the experiment with SF-539 CNS, 95.7%; with UACC-257 melanoma it was 109%. Moreover, the growth is 99.2% in the experiment with M14 melanoma and 91.1% in the experiment with HCT-15 colon.

Turning to `O=c1ccn(C2OC(CO)C(O)C2F)c(=O)[nH]1` (stereo not drawn), the growth was 90.5% with NCI-H23 lung; 101% in the experiment on NCI-H226 lung; 117% in the experiment on NCI-H322M lung; 103% in the experiment with HOP-62 NSCLC; 113% with NCI-H460 lung; 109% with NCI-H522 lung. Further, the growth in the experiment on A549/ATCC NSCLC is 109%; with 786-0 renal, 99.2%; with COLO 205 colon, 128%; in the experiment with DU-145 prostate, 119%; in the experiment on K-562 leukemia, 117%; in the experiment with MALME-3M melanoma it was 116%. Besides, the growth in the experiment on MDA-MB-231 breast was 117%; in the experiment with RXF 393 renal, 132%; in the experiment with SF-268 CNS, 111%; with SF-295 CNS it was 105%; with SF-539 CNS it was 103%; in the experiment on UACC-257 melanoma it was 114%. Also, the results for the growth in the experiment with M14 melanoma and with HCT-15 colon were 108% and 112%, respectively.

As to `CCC1=C(c2ccc(OC)cc2)C(C)(C)Oc2cc(O)c(CN3CCCC3)cc21`, the growth was 68.1% with NCI-H23 lung; 97.6% in the experiment on NCI-H226 lung; 92% with NCI-H322M lung; 71.4% with HOP-62 NSCLC; 86.6% with NCI-H460 lung; 41.5% with NCI-H522 lung. Besides, the growth with A549/ATCC NSCLC is 85.1%; with 786-0 renal, 59%; with COLO 205 colon it was 65.9%; in the experiment on DU-145 prostate, 93.8%; in the experiment with K-562 leukemia, 19.7%; with MALME-3M melanoma, 77.2%. Moreover, the growth in the experiment with MDA-MB-231 breast was 95.8%; in the experiment on RXF 393 renal it was 79.9%; in the experiment on SF-268 CNS, 88.4%; in the experiment on SF-295 CNS, 51%; in the experiment with SF-539 CNS, 76.8%; in the experiment on UACC-257 melanoma, 72%. Further, the values for the growth in the experiment on M14 melanoma and with HCT-15 colon were 62.1% and 82.2%, respectively.

In the case of `NCCCc1nnc(CCC(=O)c2nc3ccccc3[nH]2)o1`, the growth is 98.3% in the experiment with NCI-H23 lung; 108% in the experiment on NCI-H226 lung; 97.3% in the experiment with NCI-H322M lung; 112% with HOP-62 NSCLC; 115% with NCI-H460 lung; 103% in the experiment on NCI-H522 lung. Besides, the growth is 106% in the experiment on A549/ATCC NSCLC; 103% in the experiment on 786-0 renal; 111% with COLO 205 colon; 115% in the experiment on DU-145 prostate; 98.5% with K-562 leukemia; 82.2% with MALME-3M melanoma. The growth in the experiment on MDA-MB-231 breast was 89.8%; in the experiment with RXF 393 renal it was 116%; with SF-268 CNS it was 115%; with SF-295 CNS it was 98.4%; in the experiment with SF-539 CNS, 101%; in the experiment with UACC-257 melanoma, 113%. Besides, the growth is 109% with M14 melanoma and 90% in the experiment on HCT-15 colon.
